Bioassay records (PubChem BioAssay)
Rab9 promoter act = Rab9 promoter activation. AID 485297. Huh7 Rab9 promoter-luciferase reporter, luminescence, 24 h. Potency, µM (highest dose often 9.22 µM), for the others: top-dose activation, negative = inhibition, most hits filed as activators. 320,000 tested, 2.8% active; also: % of control where 0% means no effect; nearly all actives have a fitted effect of over 60% in size
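Stable Rab9-luc Huh7, 1500 cells/well, 2 h settle; cmpd in DMSO, 24 h, 37 °C/5% CO2; luciferase reagent 10 min RT; luminescence.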
ELG1 genotoxic = genotoxicity induction in ELG1-luciferase HEK293T cells; Potency, µM (titrated, usually from 46 µM), for inactives: top-dose activity change, positive = activation, hits mostly activators; 330,000 tested, 1.3% active; AID 504466; HEK293T ELG1-luciferase reporter, luminescence, 16 h; also: % of control where 0% means no effect; nearly all actives have a fitted effect of over 60% in size
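Genotoxicity was scored as increased ELG1-luciferase reporter signal, measured by ONE-Glo luminescence (30 min, room temperature). Compound or vehicle exposure of the HEK293T reporter cells lasted 16 hr at 37°C.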
FLuc counter = inhibits or activates purified firefly luciferase, miR-21 counter-screen; AID 588342; 360,000 tested, 6.9% active; P08659; Potency, µM (series often up to 57.5 µM), for inactives: top-dose activity change, negative = inhibition, hits mostly inhibitors; purified FLuc, Km substrates, luminescence inhibition;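 also: plate controls were vehicle for no effect and reference inhibitor for full effect; nearly all actives have a fitted effect of over 55% in size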
Target sequence (P08659 whole entry, looked up): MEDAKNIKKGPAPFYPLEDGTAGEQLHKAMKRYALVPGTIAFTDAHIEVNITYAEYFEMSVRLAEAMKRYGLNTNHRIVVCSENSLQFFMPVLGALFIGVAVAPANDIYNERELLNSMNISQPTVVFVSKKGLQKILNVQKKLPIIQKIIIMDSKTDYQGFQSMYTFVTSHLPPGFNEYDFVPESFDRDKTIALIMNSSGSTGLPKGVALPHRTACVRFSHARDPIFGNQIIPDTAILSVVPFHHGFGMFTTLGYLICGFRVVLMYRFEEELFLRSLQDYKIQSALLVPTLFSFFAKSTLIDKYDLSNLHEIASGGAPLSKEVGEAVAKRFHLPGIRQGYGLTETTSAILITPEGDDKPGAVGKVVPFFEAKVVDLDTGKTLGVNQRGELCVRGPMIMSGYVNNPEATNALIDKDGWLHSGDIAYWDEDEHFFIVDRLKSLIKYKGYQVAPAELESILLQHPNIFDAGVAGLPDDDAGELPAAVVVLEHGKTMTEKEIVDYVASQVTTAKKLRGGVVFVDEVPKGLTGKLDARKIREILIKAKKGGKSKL
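Purified P. pyralis luciferase, 10 nM final, with Km-level 10 uM D-luciferin and 10 uM ATP in 50 mM Tris acetate pH 7.5, 10 mM Mg acetate, 0.01% Tween-20, 0.05% BSA; 6-point qHTS titration about 60 µM downward; luminescence read.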
NPC1 promoter act = NPC1 promoter activation; Huh7 NPC1 promoter luciferase reporter, 24 h; Potency, µM (highest dose often 9.22 µM), without a hit: at the highest dose activation, usual class: activators; 320,000 tested, 2.4% active; also: % of control where 0% means no effect; nearly all actives have a fitted effect of over 60% in size
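Readout is luciferase luminescence, reflecting NPC1 promoter activation in stably transfected Huh7 cells after 24 h compound exposure at 37 °C in reduced-serum medium with 10% FBS.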
SMN2 splice enh = increases expression of the SMN2 splice variant; HEK293 SMN2-luciferase splicing reporter, luminescence, 30-36 h; Potency, µM (top dose mostly 46.1 µM), inactives show at the highest dose activity change, positive = activation, actives largely listed as activators; 210,000 tested, 2.8% active; AID 1458; also: % of control where 0% means no effect; nearly all actives have a fitted effect of over 55% in size
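qHTS luciferase splicing reporter: luminescence rises when SMN2 exon 7 is included in transfected HEK293 cells. Compound exposure lasted 30-36 h at 37C, with 4.5 mM final sodium butyrate as control, followed by a ONE-Glo read.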
An asterisk follows results filed as active; ? = inconclusive; / = not tested or not shown; ! = a repeat was not active; [ ] = dose if it differs, or a comment. This is a sample that favours compounds with a hit; in the whole collection about 7.5% have one here. Calls follow the shape of the dose curve; as a rule, active = well fitted curve in the direction sought with a large enough effect; inconclusive = small, poorly fitted or top-dose-only effect, or another doubt; inactive = no such curve, though single readings can be large; an effect the other way counts as inactive or inconclusive. Potency is read from the fitted curve at half-maximal effect.

SMILES	Rab9 promoter act	ELG1 genotoxic	FLuc counter	NPC1 promoter act	SMN2 splice enh
Cc1ccc(C)c(C(=O)Nc2nc3ccccc3[nH]2)c1	27%	-6%	-5%	27%	/
O=c1cc(-c2ccccc2)nc2cc(-c3ccc(Br)cc3)[nH]n12	?	3%	-16%	?	/
Nc1c(C(=O)Nc2ccc3c(c2)OCCO3)nnn1Cc1ccc(F)cc1	2.2µM*	?	?	2.5µM*	/
O=C(N/N=C/c1ccccc1Cl)c1cccc(F)c1	2µM*	?	4.8µM*	2.5µM*	22µM*
C=CCN=C1S/C(=C\c2ccc(N(C)C)cc2)C(=O)N1CC=C	?	6%	21µM*	18%	/
CCc1cccc(C)c1NC(=O)c1ccc2c(c1)CCN2S(=O)(=O)CC	/	/	-6%	/	/
O=c1oc2c(CN3CCOCC3)c(O)ccc2c2ccccc12	29%	13%	?	4µM*	3%
COc1ccc(C(C#N)N2N=C(C)CC2c2ccccc2)cc1 (configuration not stated)	1%	0%	4%	-1%	/
CCCc1nc2c(=O)n(C)c(=O)[nH]c2n1C	-4%	1%	9%	0%	-6%
O=C(O)c1cccc(-n2cccc2C=C2C(=O)c3ccccc3C2=O)c1	-3%	9%	12µM*	-2%	/
CCOc1ccc2c(c1)nc(SCC(=O)c1ccc(Br)s1)n2C	1%	-1%	-10%	1%	-23%
O=C(c1cc(-c2ccccc2)on1)N1CCN(C(=O)c2ccco2)CC1	0%	?	?	0%	20%
O=C(CSc1ncccc1-c1nc2ccccc2[nH]1)N1CCc2ccccc21	2.8µM*	?	7.6µM*	?	-38%
CCc1nnc(NC(=O)c2ccc(-c3ccccc3Cl)o2)s1	?	21µM*	?	30%	5%
Nc1ccc2c(c1)C(=O)N(CC1CCCO1)C2=O (configuration not stated)	-1%	12%	-12%	6%	1%
CC(C)[C@H](NC(=O)c1ccco1)C(=O)OCC(=O)c1ccc2c(c1)NC(=O)CO2	1%	-3%	?	-2%	4%
CCOC(=O)C1CCN(C(=O)c2cc3cc(C)ccc3[nH]2)CC1	3.2µM*	?	-15%	2.8µM*	/
Brc1ccccc1-n1nnc(-c2nccs2)n1	1.4µM*	8.2µM*	7.6µM*	2.5µM*	/
Cc1ccc(/C(O)=C/c2nc3ccccc3oc2=O)cc1	-1%	-6%	3µM*	-3%	/
Cc1ccc(C(=O)Nc2ccc(NC(=O)c3ccco3)c(C)c2)cc1	30%	?	5.4µM*	21%	/
Nc1nc2ccc(N3CCOCC3)cc2s1	2.8µM*	8.2µM*	11µM*	?	16µM*
Cc1ccn2c(C(=O)c3ccc(Cl)cc3)cnc2c1	1.4µM*	1.2µM*	2.1µM*	3.5µM*	22%
COc1cccc(/C=C/C(=O)Nc2ccc(OC)nc2)c1	25%	6%	11µM*	27%	1%[1.84 µM]
COc1ccccc1NC(=O)c1ccccc1NS(C)(=O)=O	-6%[1.84 µM]	-6%	1%	-1%	-6%
O=c1[nH]nc(SCc2nnc(-c3ccc([N+](=O)[O-])cc3)o2)n1C1CCCCC1	-4%	-5%	-2%	0%	/
SMILES	Rab9 promoter act	ELG1 genotoxic	FLuc counter	NPC1 promoter act	SMN2 splice enh
N/C(=N\OC(=O)c1ccc(Cl)cc1Cl)c1ccc(Cl)cc1	1.6µM*	?	0.54µM*	1.4µM*	22%
Cc1ccccc1-c1nc(CN2CCN(C(=O)c3ccco3)CC2)c(C)o1	13%	2%	1%	2%	/
O=C1NC(=Nc2ccccc2)S/C1=C\C=C\c1ccco1	21%	?	19µM*	11%	14µM*
C/C(=N\Nc1nc(-c2ccccc2O)nc2ccccc12)c1ccccc1	17%	0%	?	15%	/
CCCCn1c(O)c(N=Nc2ccccn2)c2ccccc21	4%	-3%	?	-2%	-11%
CCOc1ccc(N(CC(=O)NCc2ccc(OC)cc2)C(=O)CCC(=O)Nc2nccs2)cc1	-1%	-3%	1%	-3%	/
CCOc1cccc(-c2cc(C(=O)N/N=C/c3ccc(OC)c(CN4CCOCC4)c3)c3ccccc3n2)c1	-1%	-8%	6µM*	-4%	-27%
Cc1nc(-c2ccc(NC(=O)c3ccco3)cc2)cs1	?	0.21µM*	0.067µM*	?	/
Cc1nn(-c2ccccc2)c(Cl)c1/C=N/Nc1nc2ccccc2n1C	?	8%	2.4µM*	3.5µM*	11µM*
Cc1ccccc1C(=O)Nc1nnc(S(=O)(=O)N2CCCCCC2)s1	0%	0%	13µM*!	-7%	/
Cc1csc(NC(=O)/C=C/c2ccc3c(c2)OCO3)n1	?	2.9µM*	0.95µM*	-1%	13µM*
CCOC(=O)c1ccc(NC(=O)Nc2ccc3c(c2)OCCO3)cc1	-4%	-3%	19µM*	-1%	-11%
CCOc1ncccc1-c1nc(-c2cccs2)no1	3%	13%	?	-1%	/
CCCCOc1ccc(-c2nc(-c3cccnc3)no2)cc1	2µM*	6.5µM*	4.3µM*	3.5µM*	13µM*
O=C(CCCC(=O)N1CCN(c2ccccc2F)CC1)c1ccccc1	4.5µM*	?	27µM*	?	/
O=C(COC(=O)CNS(=O)(=O)c1ccc(F)c(F)c1F)NCCc1ccccc1	?	?	5.4µM*	?	/
CCOCCCNC(=O)C1CCN(c2nn3cc(-c4ccc(F)cc4)nc3s2)CC1	/	/	-18%	/	/
O=C(COc1ccccc1Cl)NCCCNC(=O)c1cnccn1	2%	-4%	-1%	9%	/
CC(=O)c1c(C)[nH]c(C(=O)COC(=O)CCCOc2ccccc2)c1C	-1%	-1%	4%	19%	-10%
COc1ccccc1NC(=O)COC(=O)c1c(C)nn(-c2ccccc2)c1C	?	14%	7.6µM*	?	/
CCC(NC(=O)c1cccc(Cn2nc(C)c([N+](=O)[O-])c2C)c1)c1ccc(C(C)C)cc1 (configuration not stated)	2%	-3%	2%	-5%	-2%
CCOC(=O)c1c(C)[nH]c(C(=O)COC(=O)CNC(=O)c2ccc(Br)cc2)c1C	0%	0%	4%	-3%	19%
O=[N+]([O-])c1ccc(Cl)c(S(=O)(=O)Nc2ccc(-c3ccc(N4CCCC4)nn3)cc2)c1	-3%	6%	21µM*	-1%	/
Cc1nc(-c2ccc(NC(=O)c3ccccc3Br)cc2)cs1	2.8µM*	?	6µM*	?	16µM*
O=C(c1nn(-c2ccccc2)c(=O)c2ccccc12)N1CCN(c2ccccn2)CC1	-4%	0%	2%	0%	-1%
O=C(Nc1ccc(F)cc1F)c1cc(-c2ccco2)on1	7%	?	4.3µM*	-8%	-17%
CCc1ccccc1NC(=O)COc1ccc2c(c1)OCO2	21%	6%	-19%	0%	1%
CCOC(=O)[C@H]1[C@H]2COc3ccc(Br)cc3[C@@H]2N2C(=O)CN(Cc3ccc(Cl)cc3)C(=O)[C@@]12C	/	-5%	/	/	/
COc1ccc(-c2cc(C(=O)OC3CCOC3=O)c3ccccc3n2)cc1 (configuration not stated)	-5%	9%	7.6µM*	2%	5%
